Inhibition data for 17 compounds are collected here from PubChem BioAssay AID493152 (Sanford-Burnham Center for Chemical Genomics, 2011).

This is one part of the list. Activity calls are given as the source filed them.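 The calls were made as follows: active = inhibition reaching a set limit in any replicate at 20 µM, the limit being 80% of the first screen's; inactive = the rest.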

DNA dC->dU-editing enzyme APOBEC-3G (Homo sapiens), sequence (Q9HC16 whole entry, looked up): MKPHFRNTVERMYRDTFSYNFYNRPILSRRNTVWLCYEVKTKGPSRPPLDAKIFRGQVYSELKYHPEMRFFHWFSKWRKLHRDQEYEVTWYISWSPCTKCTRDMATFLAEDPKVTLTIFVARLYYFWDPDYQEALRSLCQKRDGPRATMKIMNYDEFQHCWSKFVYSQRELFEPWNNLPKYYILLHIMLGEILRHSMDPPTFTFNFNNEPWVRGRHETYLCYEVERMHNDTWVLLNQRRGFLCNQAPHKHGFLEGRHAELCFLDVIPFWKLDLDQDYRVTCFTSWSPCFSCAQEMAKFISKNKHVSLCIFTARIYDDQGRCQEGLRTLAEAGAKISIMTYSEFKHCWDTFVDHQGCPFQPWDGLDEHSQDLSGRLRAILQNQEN

This assay has as its target DNA dC->dU-editing enzyme APOBEC-3G (Homo sapiens) (UniProt Q9HC16). Description: human A3G ssDNA deamination inhibition, hit confirmation – biochemical, fluorescence, single-stranded DNA substrate, single concentration (AID 493152). The settings on record: recombinant A3G ssDNA deaminase, UDG/FAM-TAMRA fluorescence; at 20 µM; active compounds read high.
`CCOc1ccc(NC(=O)Nc2cc(C)on2)cc1`: the inhibition is 0.05% (inactive). With `CC1=C/C(=N\OS(=O)(=O)c2ccccc2)C=CC1=O`, the inhibition is 63.8% (active). For `O=C1CC(Sc2ncn[nH]2)C(=O)N1c1ccccc1` (configuration not stated) the value was 40.4% (active). Regarding `Fc1ccccc1/C=N/n1c(-c2cccnc2)n[nH]c1=S`, the inhibition was 84.9% (active). For `COc1ccc(OCc2n[nH]c(=S)n2N)cc1` the value was 56.2% (active); for `Cc1nc2scc(-c3cccs3)c2c(=O)n1N`, 0.32% (inactive); for `S=c1[nH]nc(NCCc2ccccc2)s1`, 81.5% (active). As to `Cc1ccc(NC(=O)c2sc3nc(N)c(C#N)cc3c2N)cc1`, the inhibition is -7.68% (inactive). As to `Cc1cc(-c2n[nH]c(=S)n2-c2ccc(C)c(C)c2)no1`, the inhibition was 74.9% (active). Turning to `COc1cccc(C(=O)CC(=O)C(=O)Nc2ccc([N+](=O)[O-])cc2C)c1`, the inhibition is 2.17% (inactive). For `CC(=O)N(C1=C(Cl)C(=O)c2ccccc2C1=O)c1ccc(C(=O)O)cc1` the value was 99.2% (active); for `CCn1c(CN2C(=O)CSc3ccccc32)n[nH]c1=S`, 23.9% (inactive); for `Nc1ccccc1SC(C[N+](=O)[O-])c1ccccc1` (configuration not stated), 83.4% (active). Consider `CC(C)(C)c1nnc(NC(=O)C2c3ccccc3Oc3ccccc32)s1`, for which the inhibition was 31.2% (active). For `C=C(C)C(=O)Nc1cccc(C2=NOC3(C2)C[C@H](C(N)=O)N(C(=O)C(c2ccccc2)c2ccccc2)C3)c1` (some centres not stated), the inhibition is 44.3% (active).

For `Cc1cccc(-n2c(N)c(C(=O)N3CCN(C)CC3)sc2=S)c1`, the inhibition was 77.7% (active). In the case of `COc1ccc2[nH]c(=S)cc(C)c2c1`, the inhibition was 74.7% (active).

As usually defined, the inhibition is the change of the read-out against control, counted positive when it falls.
